Experimental data reported in PubChem BioAssay AID1159580 (chemical genetic matrix, 2015).
Among all 5,500 compounds or so, about 2,000 (36%) were called active. Not shown: some 18% with an inconclusive outcome. Rule as the data show it: active = normalized growth mostly below about 0.91 (no sharp cut-off); inconclusive = no clear call, values can overlap the other calls; inactive = mostly above about 0.92. The list shows a part of the results.

Assay: chemical genetic growth profiling, strain panel (AID 1159580);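 also: tested at 20 µM; growth read once vehicle control cultures reached saturation at 30 °C; 1 = growth at the plate median or of vehicle wells; lower values mean less growth of the strain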
Settings: S. cerevisiae deletion strains, growth OD

Measured: normalized growth

C=C1CCC2[C@](C)(CO)[C@H](O)CC[C@@]2(C)[C@@H]1C/C=C1/C(=O)OC[C@H]1O (some centres undefined)
inactive: locus YAL013W, strain DEP1, hits give low values 1.01 | locus YAL021C, strain ccr4, hits give low values 0.993 | locus YAL026C, strain drs2, hits give low values 0.992 | locus YAL030W, strain snc1, hits give low values 0.996 | locus YBL061C, strain skt5, hits give low values 1 | locus YBR009C, strain hhf1, hits give low values 1.02 | locus YBR021W, strain FUR4, hits give low values 1 | locus YBR023C, strain chs3, hits give low values 0.999 | locus YBR171W, strain sec66, hits give low values 0.978 | locus YBR229C, strain ROT2, hits give low values 1.01 | locus YBR231C, strain swc5, hits give low values 0.996 | locus YBR279W, strain paf1, hits give low values 1 | locus YCL011C, strain gbp2, hits give low values 0.985 | locus YCL016C, strain dcc1, hits give low values 0.998 | locus YCL029C, strain bik1, hits give low values 1.03 | locus YCL069W, strain vba3, hits give low values 1.01 | locus YCR088W, strain abp1, hits give low values 1 | locus YDL005C, strain med2, hits give low values 0.961 | locus YDL035C, strain GPR1, hits give low values 1.02 | locus YDL040C, strain nat1, hits give low values 0.995 | locus YDL074C, strain BRE1, hits give low values 1.06 | locus YDL101C, strain DUN1, hits give low values 1.02 | locus YDL185W, strain tfp1, hits give low values 1.03 | locus YDL192W, strain arf1, hits give low values 1.02 | locus YDR001C, strain nth1, hits give low values 0.988 | locus YDR069C, strain doa4, hits give low values 0.992 | locus YDR101C, strain arx1, hits give low values 1.01 | locus YDR137W, strain rgp1, hits give low values 0.995 | locus YDR159W, strain sac3, hits give low values 1.04 | locus YDR162C, strain NBP2, hits give low values 1.04 | locus YDR195W, strain ref2 0.949 | locus YDR297W, strain sur2, hits give low values 1 | locus YDR318W, strain mcm21, hits give low values 1.05 | locus YDR334W, strain swr1, hits give low values 0.987 | locus YDR335W, strain msn5, hits give low values 0.986 | locus YDR388W, hits give low values 1.01 | locus YDR392W, strain spt3, hits give low values 0.998 | locus YDR502C, strain sam2, hits give low values 1.05 | locus YEL003W, strain gim4, hits give low values 0.995 | locus YEL037C, strain rad23, hits give low values 0.999 | locus YEL061C, strain CIN8 (second series), hits give low values 0.99 | locus YEL061C, strain CIN8, hits give low values 1.01 | locus YER015W, strain faa2, hits give low values 0.994 | locus YER016W, strain bim1, hits give low values 0.978 | locus YER110C, hits give low values 1.02 | locus YER111C, strain swi4, hits give low values 0.988 | locus YER155C, strain BEM2 (second series), hits give low values 0.995 | locus YER155C, strain BEM2, hits give low values 1.02 | locus YER167W, strain BCK2, hits give low values 1.01 | locus YFR010W, strain ubp6, hits give low values 1.02 | locus YGL078C, strain dbp3, hits give low values 1.03 | locus YGL086W, strain mad1, hits give low values 1.01 | locus YGL167C, strain pmr1, hits give low values 0.992 | locus YGL173C, strain kem1, hits give low values 1.01 | locus YGL227W, strain vid30, hits give low values 0.991 | locus YGL240W, strain doc1, hits give low values 0.999 | locus YGL248W, strain PDE1, hits give low values 1.03 | locus YGL253W, strain hxk2, hits give low values 0.971 | locus YGR078C, strain PAC10, hits give low values 1.03 | locus YGR135W, strain pre9, hits give low values 1.05 | locus YGR252W, strain gcn5, hits give low values 1.01 | locus YHR013C, strain ard1, hits give low values 0.983 | locus YHR027C, strain rpn1, hits give low values 0.976 | locus YHR079C, strain IRE1 (second series), hits give low values 1.03 | locus YHR094C, strain hxt1, hits give low values 1.02 | locus YHR129C, strain ARP1, hits give low values 1.01 | locus YHR142W, strain chs7, hits give low values 0.976 | locus YHR200W, strain rpn10, hits give low values 1.03 | locus YIL066C, strain RNR3, hits give low values 1.02 | locus YIL073C, strain SPO22, hits give low values 1.11 | locus YIL125W, strain kgd1, hits give low values 1.03 | locus YIR030C, strain dcg1, hits give low values 1.03 | locus YJL092W, strain hpr5, hits give low values 0.985 | locus YJL095W, strain BCK1 (second series), hits give low values 0.982 | locus YJL095W, strain BCK1, hits give low values 1.05 | locus YJL115W, strain asf1, hits give low values 0.955 | locus YJL129C, strain trk1, hits give low values 0.982 | locus YJL134W, strain LCB3, hits give low values 1.01 | locus YJL154C, strain vps35, hits give low values 0.984 | locus YJL164C, strain tpk1, hits give low values 1.01 | locus YJL166W, strain qcr8, hits give low values 0.987 | locus YJL168C, strain set2, hits give low values 1.02 | locus YJL187C, strain SWE1 (second series), hits give low values 1.02 | locus YJL187C, strain SWE1, hits give low values 0.996 | locus YJR043C, strain POL32, hits give low values 1.02 | locus YKL009W, strain mrt4, hits give low values 1.02 | locus YKL068W, hits give low values 1.02 | locus YKL085W, strain MDH1 (second series), hits give low values 1.03 | locus YKL085W, strain MDH1, hits give low values 1.03 | locus YKL160W, strain elf1, hits give low values 0.995 | locus YKL190W, strain CNB1, hits give low values 1.01 | locus YKR001C, strain vps1, hits give low values 1.07 | locus YKR026C, strain gcn3, hits give low values 0.999 | locus YKR091W, strain srl3, hits give low values 0.979 | locus YLL001W, strain dnm1, hits give low values 1.01 | locus YLL026W, hits give low values 0.993 | locus YLL041C, strain sdh2, hits give low values 1.02 | locus YLR027C, strain aat2, hits give low values 1 | locus YLR039C, strain RIC1, hits give low values 1.09 | locus YLR058C, strain SHM2, hits give low values 1.04 | locus YLR102C, strain apc9, hits give low values 1.02 | locus YLR221C, strain rsa3, hits give low values 1.04 | locus YLR258W, strain gsy2, hits give low values 1.01 | locus YLR262C, strain YPT6 (second series), hits give low values 0.975 | locus YLR268W, strain sec22, hits give low values 1.04 | locus YLR320W, strain mms22, hits give low values 1.04 | locus YLR330W, strain CHS5, hits give low values 1.02 | locus YLR342W, strain FKS1, hits give low values 1.02 | locus YLR357W, strain rsc2, hits give low values 0.979 | locus YLR370C, strain arc18, hits give low values 0.972 | locus YLR371W, strain rom2, hits give low values 1.02 | locus YLR384C, strain iki3, hits give low values 0.993 | locus YLR418C, strain cdc73, hits give low values 1.07 | locus YML016C, strain PPZ1, hits give low values 1.01 | locus YML032C, strain rad52, hits give low values 1.03 | locus YML120C, strain ndi1, hits give low values 1 | locus YML124C, strain tub3, hits give low values 1.03 | locus YMR058W, strain fet3, hits give low values 0.977 | locus YMR078C, strain ctf18, hits give low values 1.03 | locus YMR125W, strain sto1, hits give low values 0.98 | locus YMR129W, hits give low values 0.98 | locus YMR205C, strain PFK2, hits give low values 0.995 | locus YMR223W, strain ubp8, hits give low values 1.03 | locus YMR231W, strain pep5, hits give low values 0.997 | locus YMR307W, strain GAS1, hits give low values 0.967 | locus YNL067W, strain RPL9B, hits give low values 1.02 | locus YNL071W, strain lat1, hits give low values 1 | locus YNL209W, strain ssb2, hits give low values 0.987 | locus YNL233W, strain BNI4, hits give low values 1.02 | locus YNL248C, strain rpa49, hits give low values 0.979 | locus YNL250W, strain rad50, hits give low values 1.04 | locus YNL271C, strain bni1, hits give low values 1.03 | locus YNL298W, strain CLA4, hits give low values 1.03 | locus YNL307C, strain MCK1, hits give low values 1.04 | locus YNL322C, strain KRE1 (second series), hits give low values 0.977 | locus YNR049C, strain mso1, hits give low values 0.974 | locus YNR052C, strain pop2, hits give low values 1.03 | locus YOL006C, strain TOP1, hits give low values 1.07 | locus YOL012C, strain htz1 1.13 | locus YOL147C, strain pex11, hits give low values 1.04 | locus YOR001W, strain rrp6, hits give low values 1.01 | locus YOR061W, strain CKA2, hits give low values 1.02 | locus YOR069W, strain VPS5, hits give low values 1.01 | locus YOR070C, strain gyp1, hits give low values 1.01 | locus YOR080W, strain dia2, hits give low values 0.966 | locus YOR083W, strain WHI5, hits give low values 1 | locus YOR106W, strain vam3, hits give low values 0.986 | locus YOR136W, strain idh2, hits give low values 1.04 | locus YOR144C, strain elg1, hits give low values 1.03 | locus YOR184W, strain ser1, hits give low values 1.05 | locus YOR265W, strain rbl2, hits give low values 0.993 | locus YOR270C, strain vph1, hits give low values 1.02 | locus YOR290C, strain snf2, hits give low values 0.966 | locus YOR316C, strain cot1, hits give low values 1.03 | locus YPL051W, strain arl3, hits give low values 0.986 | locus YPL078C, strain atp4, hits give low values 0.982 | locus YPL106C, strain sse1, hits give low values 1 | locus YPL240C, strain hsp82, hits give low values 0.998 | locus YPL241C, strain CIN2, hits give low values 1.01 | locus YPR119W, strain clb2, hits give low values 1.02 | locus YPR141C, strain kar3, hits give low values 1.01 | locus YPR163C, strain tif3, hits give low values 1.04 | locus YPR167C, strain met16, hits give low values 1.03 | strain wtn01, hits give low values 1.02
